Measurements taken from PubChem BioAssay AID1857 (The Scripps Research Institute Molecular Screening Center, 2009).
The campaign covered roughly 1,300 compounds. About 290 (22%) were called active. The list is a sample of the results. Unmarked numbers belong to inactive results.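 Rule for the calls: active = inhibition above the mean of all tested compounds plus 3 SD (cut at about 19% in these data); inactive = the rest.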

Tested on: VIM-2 metallo-beta-lactamase (Pseudomonas aeruginosa)
Test: VIM-2 inhibitors in FRET format, confirmation, artefact control for selective VIM-2 inhibitor project, biochemical, epi-absorbance artifact exclusion (AID 1857);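 note: 0% = VIM-2 plus DMSO and 100% = no enzyme wells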
Conditions: purified VIM-2, CCF2 FRET substrate hydrolysis; at 5.6 µM; hits give high values

| SMILES | inhibition |
| --- | --- |
| CCOc1cc(/C=C2\SC(N3CCCC(C)C3)=NC2=O)ccc1O (configuration not stated) | -2.85% |
| Cc1cc([N+](=O)[O-])c(-c2ccc(/C=N/n3cnnc3)o2)cc1Cl | -0.73% |
| Nc1nnc2c(C(F)(F)F)nc3ccccc3n12 | 2.08% |
| CC(=O)c1ccc(-c2ccc(Cn3c(C)nc4cc(N)c(C)nc43)cc2)cc1 | 42.1% (active) |
| Fc1ccc(-c2ccc(CNCc3ccccn3)o2)cc1Cl | -13.3% |
| C=CCn1c(-c2ccccc2OCC)n[nH]c1=S | 40.4% (active) |
| Cn1c2ccccc2c(=O)c2c(O)cccc21 | -1.24% |
| Cc1ccc2nc(C)c3c(c2c1)N(c1ccccc1)CC3 | -1.46% |
| COC(=O)c1ccc(-c2noc(CN(Cc3ccccn3)CC3CCCO3)n2)cc1 (configuration not stated) | -11.9% |
| CNC(=O)c1ccsc1NC(=O)c1ccc(S(=O)(=O)N2CCOCC2)cc1 | 37.1% (active) |
| CCOCCCNc1c(CC)c(C)c(C#N)c2nc3ccccc3n12 | 0.59% |
| COc1nc(N=C(N)N)nc2c(C)cccc12 | -4.99% |
| COc1ccc(Nc2cc(C)nc(-n3nc(C)cc3C)n2)cc1 | -53.5% |
| O=C1Nc2cc(C(=O)N3CCC(N4CCCCC4)CC3)ccc2S/C1=C\c1ccccc1 | 53.6% (active) |
| Cc1cc(-c2ccc(/C=N/n3cnnc3)o2)c([N+](=O)[O-])cc1C | -2.34% |
| CCOc1cc(/C=C2\SC(N3CCCCC3)=NC2=O)ccc1O | 1.41% |
| CN1CCN(c2ccc(NC(=O)c3ccc4c(c3)[nH]c(=O)n4Cc3ccc(F)cc3)cc2)CC1 | -0.35% |
| Cc1nc2ccccc2c2oc(C(=O)NCCCN3CCC(C)CC3)cc12 | 1.71% |
| CC1CCCC(C)N1CCCNC(=O)c1cc2c(=O)n(C)c3ccccc3c2n1C (configuration not stated) | -7.42% |
| CCN(CC)c1ccc2cc(C(N)=O)/c(=N\NC(=O)c3ccncc3)oc2c1 | 11.1% |
| COc1ccc(-c2nn3c(-c4ccccc4)nnc3s2)cc1OC | 1.85% |
| CCOC(=O)N1CCN(C(=O)C2CCN(c3ncnc4c3sc3cccc(F)c34)CC2)CC1 | 1.58% |
| Cc1ccc(Cl)cc1-c1ccc(/C=N/n2cnnc2)o1 | -0.56% |
| COc1cc(-c2nn3c(-c4cccc(C)c4)nnc3s2)cc(OC)c1OC | 22.2% (active) |
| O=C(COc1cc2oc(=O)c3c(c2cc1Cl)CCC3)NCCCN1CCOCC1 | -0.64% |
| Cc1cc(C)c2nc3nc(C)cc(C)c3c(N)c2c1 | -10.3% |

| SMILES | inhibition |
| --- | --- |
| CCc1cc(=O)oc2cc(C)cc(OCC(=O)N3CCC[C@@H]3C(=O)O)c12 | 32.9% (active) |
| COC(=O)c1c(NC(=O)c2ccc(S(=O)(=O)N3CCOCC3)cc2)sc2c1CCN(C(C)C)C2 | 1.2% |
| COc1cc(NC(=O)C2=C(C)OCCS2)c(Cl)cc1C(=O)NCCN1CCN(C)CC1 | 2.07% |
| CCC1CCCCN1CCCNC(=O)c1cc2c(Cl)nc3ccccc3c2s1 (configuration not stated) | 3.62% |
| O=C(NC(=S)Nc1ccccc1C(=O)O)c1ccc(-c2ccc(Br)cc2)o1 | 11.2% |
| NC(=O)C1CCN(C(=O)COc2ccc3c4c(c(=O)oc3c2)CCC4)CC1 | -2.54% |
| CCN(CC)CCOc1ccc2c(c1)C(=NNC(=O)c1ccccn1)c1cc(OCCN(CC)CC)ccc1-2 | 2.33% |
| CC(NS(=O)(=O)c1ccccc1)c1n[nH]c(=S)n1-c1ccccc1 (configuration not stated) | 38.4% (active) |
| CCN1CCCC1CNC(=O)c1cc2c(=O)n(C)c3ccccc3c2n1C (configuration not stated) | -2.42% |
| Cc1cccn2c(=O)c(C=O)c(Nc3ccc(S(N)(=O)=O)cc3)nc12 | 2.01% |
| Clc1cc(-c2ccc(/C=N/n3cnnc3)o2)ccc1Br | -1.55% |
| COc1ccc(CCn2c(=N)c(C(=O)NCC3CCCO3)cc3c(=O)n4cccc(C)c4nc32)cc1OC (configuration not stated) | -3.31% |
| CN(C)CCNc1ccc(-c2n[nH]c(=O)c3ccccc23)cc1[N+](=O)[O-] | -1.97% |
| CCCc1ccc(OCCNC(=O)c2ccco2)cc1 | -1.44% |
| CC(C)(C)CC(=O)Nc1nnc(SCC(=O)NCc2cccs2)s1 | 45.5% (active) |
| O=C(NCCCN1CCOCC1)c1cnn2c(-c3ccccc3)cc(-c3ccccc3)nc12 | -2.83% |
| COc1cc(/C=N/Nc2nn3cnnc3c3ccccc23)cc(OC)c1OC | 0.17% |
| Nc1cccc2c1C(=O)N(Cc1nnc(-c3ccccc3Br)o1)C2=O | 29.6% (active) |
| Cc1cc(NCc2ccco2)n2c(nc3ccccc32)c1C#N | -12.9% |
| O=c1[nH]c(-c2ccccc2)c(-c2ccccc2)[nH]1 | -3.81% |
| CCN1CCN(C(=O)Cn2nc(C)n3c(cc4c(OC)cccc43)c2=O)CC1 | 1.55% |
| Cn1c(-c2sccc2OCc2cccc(C(F)(F)F)c2)n[nH]c1=S | 58.2% (active) |
| COc1ccc(/C=N/N(C)C2=NS(=O)(=O)c3ccccc32)cc1OC | -2.83% |
| Cn1c(=O)c2c(nc(N3CCOCC3)n2CCNC2=NCCC2)n(C)c1=O | 1.09% |
| CCN1CCN(CCNC(=O)c2ccc3c(c2)NC(=O)/C(=C\c2ccc(OC)c(OC)c2)S3)CC1 | 31% (active) |
| COc1ccc(Cc2nnc(NS(=O)(=O)Cc3ccccc3)s2)cc1 | 29.2% (active) |
